These sequences were tested against C2orf57 (assay: pooled miR-30 sensor sort-seq; sequence = guide strand). Details: shRNA.
Further: reference of the scale not given here.

Sequence | sensor-assay potency score (higher = more potent)
TTGTCTTTGTCTCCAGATGTTG | -1.39
AAAACCACTAGACTCTGACTTG | -0.273
TCTCTCAGGAACACTCGCCATT | -1.27
TAAAGCTTCAGCTTCAGGGTGT | 0.632

These sequences were tested against C2orf70 in the same assay as above. Details: shRNA.

Sequence | sensor-assay potency score (higher = more potent)
TTGGTGGAGAAGATGGTGGGGA | 0.218
TTGATAGTACTTCCGATGCTGC | -0.858
TTGAACTCGGTCAGTAGGGTGC | -0.0549
TGTCTTGATAGTACTTCCGATG | -1.09
TAGAAATTCGTAAGCTCTGTGG | -0.326
TTGTCTTGATAGTACTTCCGAT | -0.575
TACTTGAGGGTGGTGGTGCCGT | -0.758
TAGGTCTTCAGGTTCTCGGGGG | 0.319
TAGCAGTCTCTCTTTTTCCGCT | -0.538
TAAAAGGTGCCACTTCTTCTTT | -0.951
TTCGTAAGCTCTGTGGAGCGAT | -0.412
TAGTCTTAAAAGGTGCCACTTC | -0.307
